According to PubChem BioAssay (NCI):
This is part of a sample that, as a whole, favours compounds with a hit. Of some 79,000 tested, about 15% had one in any assay. A number with no mark means an inactive call. The source made the active and inactive calls. Cut-off read from the data, not from the text of the source: active = growth inhibition above about 70%; inactive = the rest.

Assay: NCI Yeast Anticancer Drug Screen. Data for the sgs1 mgt1 strain (AID 161);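 note: 0% = growth of cultures given vehicle only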
Details: S. cerevisiae sgs1 mgt1 strain, at 50.0 µM, active compounds read high
Method in brief: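 Mutant yeast exposed to compound; growth scored against vehicle-only wells.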

SMILES	growth inhibition
Cc1ccc(S(=O)(=O)NNc2nc(N3CCOCC3)nc(N3CCOCC3)n2)cc1	63%
O=C1OC(CC(=O)c2ccc(Cl)cc2Cl)C(Cl)=C1Cl (stereo unspecified)	93% (active)
CCOC(=O)c1ccc(-n2c(C)nc3ccc(Br)cc3c2=O)cc1	40%
CCN(CC)CCOc1ccc(C=C2c3ccccc3-c3ccccc32)cc1	99.3% (active)
Cc1nn(C(=O)c2ccccc2O)c2c1C(c1ccc(O)cc1O)SC(N)=N2 (stereo unspecified)	42.5%
CN(NC(=O)/C(=C/c1cc(Cl)cc(Cl)c1O)NC(=O)c1ccccc1)c1cnn(-c2ccccc2)c(=O)c1Cl	59.1%
Cn1c(=S)c2[nH]c(SCc3ccncc3)nc2n(C)c1=O	64%
O=C1N=c2ccc(Br)cc2=C1c1sc(=O)n(Cc2nc3ccccc3[nH]2)c1O	79.2% (active)
N#C/C(=C\c1cccnc1)c1csc2ccccc12	75.2% (active)
Cc1nn(CCO)c(=O)c(C#N)c1C	61.7%
CN(/N=C/c1ccc(C(=O)O)cc1)C1=NCCCCN1	-7.95%
C=CCCCN1C(=O)C2C3c4ccccc4C(C=O)(c4ccccc43)C2C1=O (stereo unspecified)	27.9%
CC(Cc1ccccc1)N1C(=O)C=CC1=O (stereo unspecified)	93.8% (active)
O=C(Nc1c(Cl)cc([N+](=O)[O-])cc1Cl)/C(=N\Nc1cccc(Cl)c1)c1c(O)c2ccccc2oc1=O	-1%
C/C(=N/O)c1ccc2c(c1)C(=NO)c1cc(/C(C)=N/O)ccc1-2	94.2% (active)
CCCCCCCCCCCC(=O)NC(CCC(=O)O)C(=O)O (stereo unspecified)	5.95%
O=C1c2ccccc2C(=O)c2c1cccc2[N+](=O)[O-]	86% (active)
C/C=C\C=N\NC(N)=S	-17.4%
Oc1c(Cl)cc(C(c2cc(Cl)c(O)c(Cl)c2)C(c2cc(Cl)c(O)c(Cl)c2)c2cc(Cl)c(O)c(Cl)c2)cc1Cl	42.8%
S=C1NC2=C(CSC/C2=C\c2ccccc2)C(c2ccccc2)N1 (stereo unspecified)	65.2%
O=[N+]([O-])c1cccc2nc3ccccc3c(NCCNCCO)c12	80.2% (active)
COC12C=CC(CC1)c1c2c(O)c2ccncc2c1O (stereo unspecified)	70%

Assay: NCI Yeast Anticancer Drug Screen. Data for the cln2 rad14 strain (AID 165);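 note: 0% = growth equal to vehicle treated cultures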
Details: S. cerevisiae cln2 rad14 strain, at 5.0 µM (retest, dose inferred, filed as 0.5), active compounds read high
Method in brief: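 Growth of compound-exposed yeast (cln2 rad14 genotype) measured and expressed as inhibition relative to vehicle.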

SMILES	growth inhibition
CC(=O)Oc1ccccc1C(=O)/C=C/c1ccccc1	0%
CN(C)C(=S)/N=c1\ssc(=S)n1-c1ccccc1	38%
CCOC(=O)C(NS(=O)(=O)c1ccccc1)(C(F)(F)F)P(=O)(OCC(C)C)OCC(C)C (stereo unspecified)	2%
CC(C)Nc1nc(NC(C)C)c2cnn(-c3ccccc3)c2n1	-10%
CCCCCCCCC1(OCCCS(=O)(=O)O)COc2ccccc2OCCOCCOc2ccccc2OC1	-4%
Oc1ccc2c(c1)Cc1ccccc1-2	-8%
CCOC(=O)N1C2C=CC(=O)C(C=C2)N1C(=O)OCC (stereo unspecified)	7%
CC(=O)OCc1ccc2c(c1)C(O)NC(=O)O2 (stereo unspecified)	-5%
CC(C)=CCc1ccc(O)cc1	5%
CCCCCCCCC(=O)Cl	6%
O=S1(=O)C(C(O)(c2ccccc2)c2ccccc2)CCCN1c1ccccc1 (stereo unspecified)	1%
CCCCCCCCCCCCNCC(=O)O	1%
CC(C)=CCc1c2c(c(O)c3c(=O)c(-c4ccc(O)cc4O)coc13)C=CC(C)(C)O2	15%
O=C(CCC(O)(c1ccccc1)c1ccccc1)c1ccccc1	-89%
CS(=O)(=O)OCCN(CCOS(C)(=O)=O)c1ccc(C=Nc2ccc(-c3csc(-c4ccc(Br)cc4)n3)cc2)cc1	19%
O=P(O)(CN1CCN(CP(=O)(O)c2ccccc2)CCN(CP(=O)(O)c2ccccc2)CC1)c1ccccc1	12%
CC(C)c1ccc2c(c1)CCC1C(C)(CN)CCCC21C (stereo unspecified)	-6%
Cc1ccc(S(=O)(=O)NNc2nc(N3CCOCC3)nc(N3CCOCC3)n2)cc1	3%
O=C1OC(CC(=O)c2ccc(Cl)cc2Cl)C(Cl)=C1Cl (stereo unspecified)	1%
CCOC(=O)c1ccc(-n2c(C)nc3ccc(Br)cc3c2=O)cc1	0%

SMILES	growth inhibition
CCN(CC)CCOc1ccc(C=C2c3ccccc3-c3ccccc32)cc1	99% (active)
Cc1nn(C(=O)c2ccccc2O)c2c1C(c1ccc(O)cc1O)SC(N)=N2 (stereo unspecified)	16%
CN(NC(=O)/C(=C/c1cc(Cl)cc(Cl)c1O)NC(=O)c1ccccc1)c1cnn(-c2ccccc2)c(=O)c1Cl	-6%
Cn1c(=S)c2[nH]c(SCc3ccncc3)nc2n(C)c1=O	-3%
O=C1N=c2ccc(Br)cc2=C1c1sc(=O)n(Cc2nc3ccccc3[nH]2)c1O	-6%
N#C/C(=C\c1cccnc1)c1csc2ccccc12	1%
Cc1nn(CCO)c(=O)c(C#N)c1C	-1%
CN(/N=C/c1ccc(C(=O)O)cc1)C1=NCCCCN1	3%
C=CCCCN1C(=O)C2C3c4ccccc4C(C=O)(c4ccccc43)C2C1=O (stereo unspecified)	16%
CC(Cc1ccccc1)N1C(=O)C=CC1=O (stereo unspecified)	77% (active)
O=C(Nc1c(Cl)cc([N+](=O)[O-])cc1Cl)/C(=N\Nc1cccc(Cl)c1)c1c(O)c2ccccc2oc1=O	8%
C/C(=N/O)c1ccc2c(c1)C(=NO)c1cc(/C(C)=N/O)ccc1-2	14%
CCCCCCCCCCCC(=O)NC(CCC(=O)O)C(=O)O (stereo unspecified)	-5%
O=C1c2ccccc2C(=O)c2c1cccc2[N+](=O)[O-]	69%
C/C=C\C=N\NC(N)=S	3%
Oc1c(Cl)cc(C(c2cc(Cl)c(O)c(Cl)c2)C(c2cc(Cl)c(O)c(Cl)c2)c2cc(Cl)c(O)c(Cl)c2)cc1Cl	98% (active)
S=C1NC2=C(CSC/C2=C\c2ccccc2)C(c2ccccc2)N1 (stereo unspecified)	26%
O=[N+]([O-])c1cccc2nc3ccccc3c(NCCNCCO)c12	75% (active)
COC12C=CC(CC1)c1c2c(O)c2ccncc2c1O (stereo unspecified)	-3%
